Data published in PubChem BioAssay (EPA / NIEHS).
Inconclusive results are not listed. Active and inactive are the calls of the source. Rule for the calls: active = hit-call score of the fitted dose curve at least 0.9, where 1 is the maximum; inconclusive = response in the unintended direction; inactive = score below 0.9.

What follows are molecules tested against human Constitutive Androstane Receptor (CAR), NR1I3 (gene 9970) (UniProt Q14994) (assay: NVS_NR_hCAR_Antagonist: NovaScreen (NVS) Nuclear Receptor Binding Assay for human Constitutive Androstane Receptor Antagonism (CAR) (AID 2283344)).
Chain of human Constitutive Androstane Receptor (CAR), NR1I3 (gene 9970) (Q14994 whole entry, looked up): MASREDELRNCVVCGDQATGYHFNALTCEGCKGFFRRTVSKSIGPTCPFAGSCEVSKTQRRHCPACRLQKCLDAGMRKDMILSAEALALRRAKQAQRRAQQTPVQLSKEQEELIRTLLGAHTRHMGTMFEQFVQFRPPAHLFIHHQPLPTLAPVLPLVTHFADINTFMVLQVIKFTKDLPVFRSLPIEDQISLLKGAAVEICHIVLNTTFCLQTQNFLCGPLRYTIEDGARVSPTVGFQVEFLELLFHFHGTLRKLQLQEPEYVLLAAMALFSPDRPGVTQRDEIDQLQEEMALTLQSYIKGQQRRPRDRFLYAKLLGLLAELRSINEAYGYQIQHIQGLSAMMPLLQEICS
Experimental: NVS_NR_hCAR_Antagonist is a biochemical, single-readout assay that uses extracted gene-proteins in a cell-free assay. Measurements were taken 1 hour after chemical dosing in a 384-well plate.NVS_NR_hCAR_Antagonist is one of one assay component(s) measured or calculated from the NVS_NR_hCAR_Antagonist assay. It is designed to make measurements of fluorescent resonance energy transfer, a form of binding reporter, as detected with fluorescent resonance energy transfer signals by Time-Resolved Fluorescence Resonance Energy Transfer (TR-FRET) technology.Data from the assay component NVS_NR_hCAR_Antagonist was analyzed into 1 assay endpoint. This assay endpoint, NVS_NR_hCAR_Antagonist, was analyzed in the positive analysis fitting direction relative to DMSO as the negative control and baseline of activity. Using a type of binding reporter, loss-of-signal activity can be used to understand changes in the binding as they relate to the gene NR1I3. Furthermore, this assay endpoint can be referred to as a primary readout, because the performed assay has only produced 1 assay endpoint. To generalize the intended target to other relatable targets, this assay endpoint is annotated to the nuclear receptor intended target family, where the subfamily is non-steroidal.
Binding assays used specific radioligands (tritiated, iodinated) with non-radioactive competitive displacement ligands in agonist or antagonist protocols (as indicated) and various reference compounds and inhibitors to titrate specific binding to receptors and transporters. Most enzyme assays (CYPs, kinases, phosphatases, proteases, HDACs) used recombinant protein and specific substrates (fluorescence mostly, some colorimetric and radioactive) and inhibitors, followed by a biochemical separation of substrate and product. All assays for the biochemical HTS were initially run in duplicate at a single concentration (10 uM for CYP450 assays and 25 uM for all others). […] Each assay was run with positive and negative controls, and concurrent controls on every plate. The follow-up (secondary) screen tested active chemical-pairs in concentration series, as well as a few additional assays not tested in the primary screen, some selected negative inactives, and several cases re-run in the concentration series for confirmatory purposes.
With O=S(=O)(O)C(F)(F)C(F)(F)C(F)(F)C(F)(F)C(F)(F)C(F)(F)F the outcome was “inactive”. In the case of CCC(C)(CC)c1cc(NC(=O)c2c(OC)cccc2OC)on1, the outcome is reported as “inactive”. In the case of CC1=C2C[C@H]3[C@@H](CC=C4C[C@@H](O)CC[C@@]43C)[C@@H]2CC[C@]12O[C@@H]1C[C@H](C)CN[C@H]1[C@H]2C, the outcome is reported as “inactive”. In the case of CCNc1nc(NC(C)C)nc(SC)n1, the outcome is reported as “inactive”. Oc1ccc(C(c2ccc(O)cc2)(C(F)(F)F)C(F)(F)F)cc1 was tested, and the AC50 was 2.29 nM (active). For c1cc2ccc3cccc4ccc(c1)c2c34, the outcome was “inactive”. In the case of Cc1cc2c3c(c1)C(c1ccccc1)=N[C@@H](NC(=O)c1ccncc1)C(=O)N3CC2, the outcome is reported as “inactive”. CCCCCCCCCc1ccc(O)cc1 was tested, and the outcome was “inactive”. For ClC1=C(Cl)[C@]2(Cl)[C@@H]3[C@@H](Cl)[C@H]4O[C@H]4[C@@H]3C1(Cl)C2(Cl)Cl, the outcome was “inactive”. For CCCN(CCC)N=O, the outcome was “inactive”.
